Reference: PubChem BioAssay (NCI)
The panel holds about 79,000 compounds, 15% with a hit somewhere; the sample as a whole holds those more often. The source made the active and inactive calls. Cut-off read from the data, not from the text of the source: active = growth inhibition above about 70%; inactive = the rest. Where a SMILES comes first, the peptide text is derived from it. The star is where a group is joined. For = O=C*

assay: NCI Yeast Anticancer Drug Screen. Data for the rad50 strain (AID 155);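 note: 0% = growth of vehicle-only cultures of the same strain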; settings: S. cerevisiae rad50 strain growth inhibition; at 50.0 µM; stronger effect = higher value
Method in brief: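 Relative growth inhibition (compound vs vehicle) was measured in yeast with a defined repair-gene alteration.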

| SMILES | growth inhibition |
| --- | --- |
| C=C(Cl)/C(=C\Cl)CCC(Cl)C(C)C (stereo not given) | 19.6% (inactive) |
| COC(=O)c1cc(NS(=O)(=O)c2ccc(N)cc2)cc(C(=O)OC)c1 | -12.6% (inactive) |
| O=c1c2cc(-c3ccccc3)sc2nc2n1N=C(c1ccccc1)CS2 | -1.35% (inactive) |
| COc1ncn(C2CC(OC(=O)c3ccc(C)cc3)C(COC(=O)c3ccc(C)cc3)O2)c(=O)n1 (stereo not given) | -8.3% (inactive) |
| CCN1C(=O)N(C)C(O)c2c1nc1ccccn1c2=O (stereo not given) | -14.1% (inactive) |
| O=C(CCc1cc(O)cc(O)c1)NCCc1cc(OCc2ccccc2)cc(OCc2ccccc2)c1 | 28.7% (inactive) |
| Cc1cc(Cl)c(Cl)cc1NC(=O)c1ccc(Cl)c(Cl)c1 | 5.15% (inactive) |
| O=C(NN=C1CCCCC1)NN=C1CCCCC1 | -40.2% (inactive) |
| CCOC(=O)c1cnc(=S)[nH]c1N | 40.5% (inactive) |
| CCCC(C)c1ccc(C(=O)O)cc1 (stereo not given) | 10.2% (inactive) |
| Clc1c(Cl)c(CBr)c(Cl)c(-c2c(Cl)c(Cl)c(Cl)c(CBr)c2Cl)c1Cl | 2.15% (inactive) |
| NC(Cc1cccc(F)c1)C(=O)O (stereo not given) | -1.3% (inactive) |
| CC(=O)Nc1ccc(C(=O)N2C(=N)C(C#N)=C(O)/C2=C\c2ccc(Cl)c(Cl)c2)cc1 | -7.3% (inactive) |
| Cc1c([N+](=O)[O-])cc(C(C)(C)C)c(OC(=O)CCl)c1[N+](=O)[O-] | 99.5% (active) |
| CCn1c(=O)c(C#N)c2n(CC)c3ccccc3n2c1=O | 39.5% (inactive) |
| O=C1C=C(Nc2ccc(Cl)cc2C(=O)c2ccccc2)c2ccccc2C1=O | 3% (inactive) |
| c1ccc(-c2nc3ccccc3nc2-c2ccc(-c3nc4ccccc4nc3-c3ccccc3)cc2)cc1 | 8.2% (inactive) |
| CSCCC(NC(=O)C(Cc1ccccc1)NC=O)C(=O)O (stereo not drawn) (For-Phe-Met-OH; configuration not given here) | -12.1% (inactive) |
| CCOc1ccc(CCC(=O)O)cc1 | 3.55% (inactive) |
| Cc1ccncc1.[O]=[Ge].[O]=[Ge].[O]=[Ge].[O]=[Ge].[O]=[Ge].[O]=[Ge][OH].[O]=[Ge][OH] | -27.3% (inactive) |

| SMILES | growth inhibition |
| --- | --- |
| C=C(C)C(=O)OCCn1c(=O)c2c(ncn2C)n(C)c1=O | -7.25% (inactive) |
| O=C(Nc1cc(Cl)c(Cl)cc1Cl)OCc1ccc2c(c1)OCO2 | -12.1% (inactive) |
| Cc1ccc(S(=O)(=O)Nc2ccccc2-c2nc3c(Cl)ccc(Cl)c3c(=O)o2)cc1 | 33.6% (inactive) |
| CCCCCCCCCCCCSC(=O)NCCC | -3.75% (inactive) |
| CN(C)CCNc1ccc2nnn3c4ccccc4c(=O)c1c23 | 32.5% (inactive) |
| COC(=O)c1cc(=O)c2c(=O)[nH]c(=O)[nH]c2[nH]1 | -3.65% (inactive) |
| O=C(O)c1c[nH]c2ccc([N+](=O)[O-])cc2c1=O | -21% (inactive) |
| CCCCOC(=O)NC(=O)c1cc2cc(Br)cc(Br)c2oc1=O | -2% (inactive) |
| N#Cc1cccc(NC(=O)c2ccc(C(=O)O)c(C(=O)c3ccc(C(=O)O)c(C(=O)Nc4cccc(C#N)c4)c3)c2)c1 | -18.6% (inactive) |
| O=C1NC(=O)C2(CCCCCC2)N1 | -23.9% (inactive) |
| NC(C(=O)O)C1C=CCCC1 (stereo not given) | -25.4% (inactive) |
| CN1CNC(=S)NC1 | 10.2% (inactive) |
| COc1ccc(Cc2cc3c(cc2OCC(=O)N2CCOCC2)OCO3)cc1 | -3.25% (inactive) |
| O=[N+]([O-])c1ccc(P(=O)(Nc2ccc3ccccc3c2)Nc2ccc3ccccc3c2)cc1 | 34.5% (inactive) |
| O=C(Nc1cccc([N+](=O)[O-])c1)c1ccccc1Cl | -0.65% (inactive) |
| C1C2CC3CC1CC(c1nn4c(C56CC7CC(CC(C7)C5)C6)nnc4s1)(C2)C3 | -20.4% (inactive) |
| COC(=O)/C=C/c1ccc(OC)c(OC)c1 | 22.3% (inactive) |
| COc1ccc(CSc2nc3ccccc3nc2-c2cccs2)cc1 | -16.2% (inactive) |
| CCOC(=O)C(/C=N/Nc1ccc([N+](=O)[O-])cc1[N+](=O)[O-])Oc1cccc(OC)c1 (stereo not given) | -8.85% (inactive) |
| CCCCN(C)C(=O)C1=C(C)NC(C)=C(C(=O)N(C)CCCC)C1 | -1.45% (inactive) |

assay: NCI Yeast Anticancer Drug Screen. Data for the mec2-1 strain (AID 157); settings: S. cerevisiae mec2-1 strain, at 50.0 µM, stronger effect = higher value
Method in brief: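 Readout is yeast growth inhibition, normalised to vehicle-treated controls, in the mec2-1 strain exposed to compound.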

| SMILES | growth inhibition |
| --- | --- |
| C=C(Cl)/C(=C\Cl)CCC(Cl)C(C)C (stereo not given) | 15.2% (inactive) |
| COC(=O)c1cc(NS(=O)(=O)c2ccc(N)cc2)cc(C(=O)OC)c1 | -24.2% (inactive) |
| O=c1c2cc(-c3ccccc3)sc2nc2n1N=C(c1ccccc1)CS2 | -2.7% (inactive) |
| COc1ncn(C2CC(OC(=O)c3ccc(C)cc3)C(COC(=O)c3ccc(C)cc3)O2)c(=O)n1 (stereo not given) | -9.1% (inactive) |
| CCN1C(=O)N(C)C(O)c2c1nc1ccccn1c2=O (stereo not given) | -8.35% (inactive) |
| O=C(CCc1cc(O)cc(O)c1)NCCc1cc(OCc2ccccc2)cc(OCc2ccccc2)c1 | 24.7% (inactive) |
| Cc1cc(Cl)c(Cl)cc1NC(=O)c1ccc(Cl)c(Cl)c1 | 23.4% (inactive) |
| O=C(NN=C1CCCCC1)NN=C1CCCCC1 | -10.8% (inactive) |
| CCOC(=O)c1cnc(=S)[nH]c1N | -8.35% (inactive) |
| CCCC(C)c1ccc(C(=O)O)cc1 (stereo not given) | -10.7% (inactive) |
| Clc1c(Cl)c(CBr)c(Cl)c(-c2c(Cl)c(Cl)c(Cl)c(CBr)c2Cl)c1Cl | -4.1% (inactive) |
| NC(Cc1cccc(F)c1)C(=O)O (stereo not given) | -30.1% (inactive) |
| CC(=O)Nc1ccc(C(=O)N2C(=N)C(C#N)=C(O)/C2=C\c2ccc(Cl)c(Cl)c2)cc1 | -5.7% (inactive) |
| Cc1c([N+](=O)[O-])cc(C(C)(C)C)c(OC(=O)CCl)c1[N+](=O)[O-] | 99.7% (active) |
| CCn1c(=O)c(C#N)c2n(CC)c3ccccc3n2c1=O | 13.8% (inactive) |
| O=C1C=C(Nc2ccc(Cl)cc2C(=O)c2ccccc2)c2ccccc2C1=O | -11.7% (inactive) |
| c1ccc(-c2nc3ccccc3nc2-c2ccc(-c3nc4ccccc4nc3-c3ccccc3)cc2)cc1 | -0.6% (inactive) |
| CSCCC(NC(=O)C(Cc1ccccc1)NC=O)C(=O)O (stereo not drawn) (For-Phe-Met-OH; configuration not given here) | -26.9% (inactive) |
| CCOc1ccc(CCC(=O)O)cc1 | -9% (inactive) |
| Cc1ccncc1.[O]=[Ge].[O]=[Ge].[O]=[Ge].[O]=[Ge].[O]=[Ge].[O]=[Ge][OH].[O]=[Ge][OH] | -35.4% (inactive) |

| SMILES | growth inhibition |
| --- | --- |
| C=C(C)C(=O)OCCn1c(=O)c2c(ncn2C)n(C)c1=O | -18.8% (inactive) |
| O=C(Nc1cc(Cl)c(Cl)cc1Cl)OCc1ccc2c(c1)OCO2 | -32.3% (inactive) |
| Cc1ccc(S(=O)(=O)Nc2ccccc2-c2nc3c(Cl)ccc(Cl)c3c(=O)o2)cc1 | 0.15% (inactive) |
| CCCCCCCCCCCCSC(=O)NCCC | -2.05% (inactive) |
| CN(C)CCNc1ccc2nnn3c4ccccc4c(=O)c1c23 | 7.45% (inactive) |
| COC(=O)c1cc(=O)c2c(=O)[nH]c(=O)[nH]c2[nH]1 | -1.25% (inactive) |
| O=C(O)c1c[nH]c2ccc([N+](=O)[O-])cc2c1=O | -12.8% (inactive) |
| CCCCOC(=O)NC(=O)c1cc2cc(Br)cc(Br)c2oc1=O | 25.8% (inactive) |
| N#Cc1cccc(NC(=O)c2ccc(C(=O)O)c(C(=O)c3ccc(C(=O)O)c(C(=O)Nc4cccc(C#N)c4)c3)c2)c1 | -9.7% (inactive) |
| O=C1NC(=O)C2(CCCCCC2)N1 | -23.9% (inactive) |
| NC(C(=O)O)C1C=CCCC1 (stereo not given) | -3.4% (inactive) |
| CN1CNC(=S)NC1 | -7.85% (inactive) |
| COc1ccc(Cc2cc3c(cc2OCC(=O)N2CCOCC2)OCO3)cc1 | -9.5% (inactive) |
| O=[N+]([O-])c1ccc(P(=O)(Nc2ccc3ccccc3c2)Nc2ccc3ccccc3c2)cc1 | 15.2% (inactive) |
| O=C(Nc1cccc([N+](=O)[O-])c1)c1ccccc1Cl | 16.1% (inactive) |
| C1C2CC3CC1CC(c1nn4c(C56CC7CC(CC(C7)C5)C6)nnc4s1)(C2)C3 | -12.8% (inactive) |
| COC(=O)/C=C/c1ccc(OC)c(OC)c1 | 0.4% (inactive) |
| COc1ccc(CSc2nc3ccccc3nc2-c2cccs2)cc1 | -39.2% (inactive) |
| CCOC(=O)C(/C=N/Nc1ccc([N+](=O)[O-])cc1[N+](=O)[O-])Oc1cccc(OC)c1 (stereo not given) | -8.4% (inactive) |
| CCCCN(C)C(=O)C1=C(C)NC(C)=C(C(=O)N(C)CCCC)C1 | -26.4% (inactive) |
